One experiment concerns SKOV3. Briefly: Primary qHTS to identify gynecologic anti-cancer compounds using libraries of approved drugs and bioactive compounds (AID 1345084). Also: nearly all actives have a fitted effect of over 55% in size. Conditions: Gynecologic cancer cell panel viability, ATPlite luminescence, 48 h; series mostly up to 57.5 µM. Summed up:
(§1)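 Five-concentration response, 48 h; readout is ATP-driven luciferase luminescence.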

Another experiment deals with Tov-21-G. The experiment is described as above. The settings on record: Gynecologic cancer cell panel viability, ATPlite luminescence, 48 h; series mostly up to 57.5 µM. In a few lines:
as §1

A further experiment deals with Tov112D. Described as above. Conditions: Gynecologic cancer cell panel viability, ATPlite luminescence, 48 h; series mostly up to 57.5 µM. Summed up:
as §1
Background: ATP-based viability assays read luminescence as a measure of living cells.

Experiment [1] in a line: qHTS assay to identify inhibitors of the type 1 interferon - major histocompatibility complex class I in skeletal muscle: Counter screen cell viability and HiBit confirmation (AID 1347412). As to all read-outs here: nearly all actives have a fitted effect of over 60% in size. Conditions: iHSKM muscle cells + IFN-b, HiBiT or CellTiter-Glo, 24 h; for activity change, negative = inhibition: at 45.9 µM (top of the series). Summed up:
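Myoblasts (C25cl48, HLA-B HiBiT) seeded in medium without dexamethasone, IFN-b 4 ng/ml added except unstimulated columns; 1 hr later compounds pinned (12-pt 1:3, top 46 uM final). Incubated 24 hrs, lysed 10 min, luminescence measured.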
A general note: In qHTS, concentration-response curves come from the screen itself.

Experiment [2] can be described thus: Drug repurposing screens with cells derived from glioblastoma tumor samples (AID 1345199). Also: nearly all actives have a fitted effect of over 40% in size. Conditions: GBM patient neurospheres viability, ATP luminescence, 48 h. In a few lines:
(§2)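 Four patient lines of CD133+ GBM neurospheres were screened at several concentrations; hits were retested in those lines plus three slower-growing GBM lines, using 48-hour treatment and ATP-based viability.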

Another experiment concerns astro. The description is as above. Conditions: viability, ATP luminescence, 48 h; series mostly up to 45.9 µM. Summed up: as §2
Where [3] appears, read: at 46.1 µM (top of the series), tumour line C.

This passage reports Potency, activity change, negative = inhibition and activity, negative = cell killing results from PubChem BioAssay (NCATS).

Molecules are shown by their SMILES. Inconclusive results are not listed. Unmarked numbers belong to inactive results. Activity calls are given as the source filed them. Calls follow the shape of the dose curve; as a rule, active = well fitted curve in the direction sought with a large enough effect; inconclusive = small, poorly fitted or top-dose-only effect, or another doubt; inactive = no such curve, though single readings can be large; an effect the other way counts as inactive or inconclusive.
% is scaled to controls: 0 for no effect and ±100 for the full control effect; potency is read from the fitted curve at half-maximal effect.

For the molecule `O=C1NC(=O)C(c2cnc3ccccn23)=C1c1cn2c3c(cc(F)cc13)CN(C(=O)N1CCCCC1)CC2`, the Potency entry with SKOV3, with Tov-21-G and with Tov112D was “inactive” throughout. In addition, the activity change, negative = inhibition in experiment [1] (Viability) was -0.987%.

As to `O=C1Cc2c([nH]c3ccc(Br)cc23)-c2ncccc2N1`, the Potency entry in the experiment on SKOV3, in the experiment on Tov-21-G and in the experiment with Tov112D was “inactive” each time.

Regarding `Nc1nc(NC2CC2)cc(-c2cccc(Cl)c2Cl)n1`, the results for the Potency in the experiment with SKOV3 and with Tov112D were 14.1 µM (active) and 12.6 µM (active), respectively.

For the molecule `C1=C/COCc2cc(ccc2OCCN2CCCC2)Nc2nccc(n2)-c2cccc(c2)COC/1`, the Potency in the experiment on SKOV3 is 8.91 µM (active); in the experiment with Tov-21-G it was 10 µM (active); in the experiment on Tov112D it was 11.2 µM (active); in experiment [1] (HiBiT), 3.52 µM (active).

As for `CC(=O)O[C@@H]1[C@@H](OC(C)=O)[C@H](C)O[C@@H](O[C@H]2[C@@H]3C=CO[C@@H](O[C@@H]4O[C@H](CO)[C@@H](O)[C@H](O)[C@H]4O)[C@@H]3[C@@]3(CO)O[C@@H]23)[C@@H]1OC(=O)/C=C/c1ccccc1`, the Potency entry in the experiment on SKOV3 and in the experiment on Tov112D was “inactive” each time.

As for `CC[C@H](C)/C=C(C)/C=C/C1=CC2=CC(=O)[C@]3(C)OC(=O)[C@@H](C(C)=O)[C@@H]3C2=CO1`, the Potency result in the experiment on SKOV3 and in the experiment with Tov112D was “inactive” throughout.

Consider `CCC[C@@]1(CCc2ccccc2)CC(O)=C([C@H](CC)c2cccc(NS(=O)(=O)c3ccc(C(F)(F)F)cn3)c2)C(=O)O1`, for which the Potency result with SKOV3, with Tov-21-G and in the experiment with Tov112D was “inactive” throughout. Besides, the activity, negative = cell killing in experiment [2] (at 45.9 µM (top of the series), tumour line B) is -17%; in experiment [2] (at 45.9 µM (top of the series), tumour line D), -1.26%; in experiment [2] (setting [3]) it was -12.2%.

Take `CC1(C)CN(C(=O)c2ccc(-c3cccc4nc(NC(=O)C5CC5)nn34)cc2)C1`: the Potency result with SKOV3, in the experiment on Tov-21-G and in the experiment on Tov112D was “inactive” each time. Also, in experiment [1] (HiBiT), the Potency is 7.87 µM (active). Further, the activity change, negative = inhibition in experiment [1] (Viability) was 3.01%.

Regarding `COc1nc2ccc(Br)cc2cc1[C@@H](c1ccccc1)[C@@](O)(CCN(C)C)c1cccc2ccccc12`, the Potency entry in the experiment with SKOV3, with Tov-21-G and in the experiment with Tov112D was “inactive” in each case.

As for `CN[C@H]1CC[C@@H](c2ccc(Cl)c(Cl)c2)c2ccccc21`, in experiment [2] (setting [3]), the activity, negative = cell killing is 17.5%. Besides, the Potency is 2.24 µM (active) in experiment [2] (tumour line A), 17.8 µM (active) in experiment [2] (tumour line B), 6.31 µM (active) in experiment [2] (tumour line D) and 20 µM (active) in the experiment with astro.

`Oc1cccc(-c2c3nc(c(-c4cccc(O)c4)c4ccc([nH]4)c(-c4cccc(O)c4)c4nc(c(-c5cccc(O)c5)c5ccc2[nH]5)CC4)C=C3)c1`: in the experiment on astro, the Potency was 25.1 µM (active).

As for `CCNC(=O)C#Cc1ccc2c(C(=Nc3ccc(CN(C)C)cc3)c3ccccc3)c(O)[nH]c2c1`, the Potency in experiment [1] (HiBiT) is 17.6 µM (active); in experiment [1] (Viability), 9.91 µM (active).

As for `CCn1nc(C2CCN(C(=O)CCO)CC2)nc1-c1cnc(N)c(-c2nnc(C(C)(C)C)o2)n1`, the activity change, negative = inhibition in experiment [1] (HiBiT) is -28.4%.

Turning to `Cc1sc2c(c1C)C(c1ccc(Cl)cc1)=N[C@@H](CC(=O)Nc1ccc(OCCOCCOCCOCCNc3cccc4c3C(=O)N(C3CCC(=O)NC3=O)C4=O)cc1)c1nnc(C)n1-2` (stereo partly drawn), the activity change, negative = inhibition in experiment [1] (Viability) was 0.552%.

Take `Cc1[nH]c(/C=C2\C(=O)Nc3ccc(F)cc32)c(C)c1C(=O)NCCN1CCCC1`: the activity change, negative = inhibition in experiment [1] (Viability) was -1.6%.

For the molecule `CCN1CCN(Cc2ccc(NC(=O)c3ccc(C)c(Oc4ccnc5[nH]ccc45)c3)cc2C(F)(F)F)CC1`, the Potency in the experiment on Tov-21-G is 12.6 µM (active).

For `O=C(O)c1ccc(N2C(=O)/C(=C/c3ccc(-c4ccc([N+](=O)[O-])cc4)o3)C=C2c2ccccc2)cc1`, the Potency result in the experiment on Tov-21-G and in the experiment on Tov112D was “inactive” throughout.

`CC(=O)NC(C)c1cnc(-c2cnc(Oc3ccc(OC(C)C)cc3)s2)s1` (stereo not drawn): the Potency entry in the experiment on Tov-21-G and in the experiment on Tov112D was “inactive” throughout.

As to `CC(=O)OC1C(OC(=O)c2ccccc2)C2C(=C(C)CCC2(C)C)C23CCC(C)(C2)C(=O)CC13` (stereo not drawn), the Potency entry with Tov-21-G and in the experiment with Tov112D was “inactive” in each case.

Turning to `C=CC(=O)N1CCC(Oc2cc3c(Nc4ccc(Cl)c(Cl)c4F)ncnc3cc2OC)CC1`, the Potency with Tov-21-G is 25.1 µM (active).

Consider `O=C(Nc1cccnn1)N1CCN(c2nccc(-c3ccc(F)c(F)c3)n2)CC1`, for which the Potency entry in the experiment on Tov-21-G and in the experiment on Tov112D was “inactive” in each case.

With `CCCCc1c(-c2ccc(OC)cc2)[nH]c2nccnc12`, the Potency entry with Tov-21-G and in the experiment on Tov112D was “inactive” in each case.

With `N#Cc1cc(-c2ccnc(Nc3ccc(N4CCOCC4)cc3)n2)ccc1OC1CCOCC1`, the Potency result in the experiment with Tov-21-G and in the experiment with Tov112D was “inactive” throughout.

For `Fc1ccc(-c2nc(-c3c(F)cccc3F)[nH]c2-c2ccncc2)cc1`, the Potency result with Tov-21-G and with Tov112D was “inactive” in each case.
